Our source for the residual activity values is ChEMBL document CHEMBL2218924, “A broad activity screen in support of a chemogenomic map for kinase signalling research and drug discovery” (Biochem J, 2013).

Rho-associated protein kinase 2 (Homo sapiens), sequence (O75116 whole entry, looked up): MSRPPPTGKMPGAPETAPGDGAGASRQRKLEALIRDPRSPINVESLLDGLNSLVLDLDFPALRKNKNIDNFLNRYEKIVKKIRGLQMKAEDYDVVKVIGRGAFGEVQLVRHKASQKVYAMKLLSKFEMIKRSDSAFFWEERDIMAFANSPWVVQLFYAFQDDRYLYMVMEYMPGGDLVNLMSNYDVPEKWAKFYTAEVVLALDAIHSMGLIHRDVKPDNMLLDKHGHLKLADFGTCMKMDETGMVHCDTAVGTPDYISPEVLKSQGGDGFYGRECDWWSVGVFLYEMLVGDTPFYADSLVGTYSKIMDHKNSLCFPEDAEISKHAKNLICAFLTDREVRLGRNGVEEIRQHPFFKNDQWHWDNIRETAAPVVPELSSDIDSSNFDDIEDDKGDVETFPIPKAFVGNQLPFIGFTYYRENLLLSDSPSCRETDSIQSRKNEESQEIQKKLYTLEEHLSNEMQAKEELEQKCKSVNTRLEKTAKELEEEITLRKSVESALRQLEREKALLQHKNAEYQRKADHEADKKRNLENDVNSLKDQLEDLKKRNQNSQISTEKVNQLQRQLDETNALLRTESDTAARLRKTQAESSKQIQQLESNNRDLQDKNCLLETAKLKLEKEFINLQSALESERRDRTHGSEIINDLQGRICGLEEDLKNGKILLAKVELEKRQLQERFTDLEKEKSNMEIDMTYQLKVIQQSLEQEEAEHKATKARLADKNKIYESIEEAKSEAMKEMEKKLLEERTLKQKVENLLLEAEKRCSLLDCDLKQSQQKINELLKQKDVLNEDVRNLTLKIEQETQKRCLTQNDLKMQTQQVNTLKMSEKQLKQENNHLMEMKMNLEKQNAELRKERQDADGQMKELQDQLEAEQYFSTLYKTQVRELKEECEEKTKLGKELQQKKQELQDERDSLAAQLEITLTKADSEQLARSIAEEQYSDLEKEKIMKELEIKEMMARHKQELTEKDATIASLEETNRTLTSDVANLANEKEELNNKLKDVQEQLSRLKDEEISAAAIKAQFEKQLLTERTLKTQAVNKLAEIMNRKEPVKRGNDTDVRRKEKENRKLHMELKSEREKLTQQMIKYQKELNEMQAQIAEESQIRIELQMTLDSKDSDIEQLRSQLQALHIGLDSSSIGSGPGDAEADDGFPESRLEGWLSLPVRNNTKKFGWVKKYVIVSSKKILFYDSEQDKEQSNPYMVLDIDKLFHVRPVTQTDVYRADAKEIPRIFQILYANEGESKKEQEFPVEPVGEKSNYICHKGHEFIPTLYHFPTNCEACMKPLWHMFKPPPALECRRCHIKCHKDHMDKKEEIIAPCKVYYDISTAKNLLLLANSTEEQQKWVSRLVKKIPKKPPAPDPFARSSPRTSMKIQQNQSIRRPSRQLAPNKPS

One assay concerns the target Rho-associated protein kinase 2 (Homo sapiens) (UniProt O75116). The settings on record: at 1 µM.
Regarding `CC(=O)c1ccc(N2CCOCC2)cc1O`, the residual activity came out at 92%.

As for `Oc1n[nH]c2nnc(-c3c(-c4ccccc4)nn4ccccc34)cc12`, the residual activity stood at 83%.

In the case of `c1ccc2c(-c3ccncc3)c[nH]c2c1`, the residual activity was 37%.

In the case of `Nc1n[nH]c2nnc(-c3c(-c4ccccc4)nn4ccccc34)cc12`, the residual activity was determined as 84%.

Regarding `O=C1NC(=O)/C(=C\c2ccc3nccnc3c2)S1`, the residual activity was found to be 95%.

As for `COc1cccc(-c2cc(=O)c3ccccc3o2)c1N`, the residual activity worked out at 97%.

On to `Cc1cccc(-c2[nH]c(C(C)(C)C)nc2-c2ccc3c(c2)OCO3)n1`, for which the residual activity was found to be 103%.

Regarding `C[C@@H](N)[C@H]1CC[C@H](C(=O)Nc2ccncc2)CC1`, the residual activity worked out at 19%.

Take `N#CCCc1ccc2c(c1)-c1[nH]c3ccc([N+](=O)[O-])cc3c1CC(=O)N2`: the residual activity is 8%.

For the compound `CC(C)n1cnc2/c(=N/c3cccc(Cl)c3)nc(NCCO)[nH]c21`, the residual activity was found to be 83%.

For the compound `N#C/C(=C(\N)Sc1ccc(N)cc1)c1ccccc1C(F)(F)F`, the residual activity is 102%.

Turning to `Cn1nc2c3c(cccc31)C(=O)c1ccccc1-2`, the residual activity stood at 104%.

For another assay the target is unchanged. The settings on record: at 10 µM.
`CCN(CC)CCCCN1c2ccccc2Oc2ccc(Cl)cc21`: the residual activity amounted to 91%.

As for `c1ccc(-c2n[nH]c3c2oc2ccccc23)cc1`, the residual activity was determined as 75%.

Consider `Cc1nc2cc3nc(-c4cccs4)cnc3cc2n1C`, for which the residual activity worked out at 93%.

In the case of `Cc1cc(Nc2nc(-c3ccccc3)nc3ccccc23)n[nH]1`, the residual activity worked out at 98%.

As to `Oc1ccc(Nc2nc(-c3ccc(Cl)cc3)cs2)cc1`, the residual activity is 102%.

Consider `CC(=O)O/N=C1\C(=C2\C(=O)Nc3cc(Br)ccc32)Nc2ccccc21`, for which the residual activity worked out at 95%.

Consider `CCN(CC)C(=O)c1ccc(Nc2nc(OCC3CCCCC3)c3nc[nH]c3n2)cc1`, for which the residual activity was 4%.

`CO[C@@H]1[C@H](N(C)C(=O)c2ccccc2)C[C@H]2O[C@]1(C)n1c3ccccc3c3c4c(c5c6ccccc6n2c5c31)C(=O)NC4`: the residual activity came out at 57%.

For the compound `Oc1ccc(-c2nc(-c3ccc(F)cc3)c(-c3ccncc3)[nH]2)cc1`, the residual activity was determined as 36%.

As for `CN(C)CCCn1cc(C2=C(c3c[nH]c4ccccc34)C(=O)NC2=O)c2ccccc21`, the residual activity was 88%.

Turning to `COc1cc2ncnc(N3CCN(C(=O)Nc4ccc(Oc5ccccc5)cc4)CC3)c2cc1OC`, the residual activity turned out to be 87%.

Regarding `COc1cc2ncnc(Nc3ccc(NC(=O)c4ccccc4)cc3)c2cc1OC`, the residual activity came to 82%.

Consider `O=C1NC(=O)c2cc(Nc3ccc(F)cc3)c(Nc3ccc(F)cc3)cc21`, for which the residual activity worked out at 78%.

As for `COc1cc2ncnc(Nc3ccc(Oc4ccccc4)cc3)c2cc1OC`, the residual activity was 84%.

Regarding `NC(=O)c1ccc2[nH]c(-c3ccc(Oc4ccc(Cl)cc4)cc3)nc2c1`, the residual activity came out at 72%.

Turning to `O=C1Nc2ccc(Br)cc2/C1=C\c1cc2c([nH]1)CCCC2`, the residual activity is 82%.

In the case of `CC(C)n1cnc2c(NCc3ccccc3)nc(NCCCO)nc21`, the residual activity came out at 90%.

Regarding `c1ccc(-c2n[nH]cc2-c2ccnc3ccccc23)nc1`, the residual activity was determined as 76%.

In the case of `CC#CC(=O)Nc1cc2c(Nc3ccc(F)c(Cl)c3)ncnc2cn1`, the residual activity amounted to 77%.

In the case of `CC(=O)c1ccc(N2CCOCC2)cc1O`, the residual activity came to 87%.

For the compound `Oc1n[nH]c2nnc(-c3c(-c4ccccc4)nn4ccccc34)cc12`, the residual activity was determined as 91%.

For the compound `c1ccc2c(-c3ccncc3)c[nH]c2c1`, the residual activity worked out at 6%.

For `Nc1n[nH]c2nnc(-c3c(-c4ccccc4)nn4ccccc34)cc12`, the residual activity stood at 90%.

For the compound `O=C1NC(=O)/C(=C\c2ccc3nccnc3c2)S1`, the residual activity worked out at 80%.

As for `COc1cccc(-c2cc(=O)c3ccccc3o2)c1N`, the residual activity came to 96%.

For `Cc1cccc(-c2[nH]c(C(C)(C)C)nc2-c2ccc3c(c2)OCO3)n1`, the residual activity came to 82%.

Regarding `C[C@@H](N)[C@H]1CC[C@H](C(=O)Nc2ccncc2)CC1`, the residual activity turned out to be 4%.

For the compound `N#CCCc1ccc2c(c1)-c1[nH]c3ccc([N+](=O)[O-])cc3c1CC(=O)N2`, the residual activity turned out to be 7%.

For `CC(C)n1cnc2/c(=N/c3cccc(Cl)c3)nc(NCCO)[nH]c21`, the residual activity turned out to be 66%.

For the compound `N#C/C(=C(\N)Sc1ccc(N)cc1)c1ccccc1C(F)(F)F`, the residual activity was 95%.

For `Cn1nc2c3c(cccc31)C(=O)c1ccccc1-2`, the residual activity is 89%.
